Reference: PubChem BioAssay AID485281 (National Center for Advancing Translational Sciences (NCATS), 2010)
Screen size: about 350,000 compounds; about 260 (0.074%) were called active. Entries that show only a call come without a potency. Inconclusive results (about 8%) are left out. Calls follow the shape of the dose curve; as a rule, active = well fitted inhibition curve with a large enough effect; inconclusive = small, poorly fitted or top-dose-only effect; inactive = no such curve, though single readings can be large or run the other way. This excerpt belongs to a sample that is enriched for actives.

target: Ferritin light chain (Equus caballus) (UniProt P02791); assay: qHTS Assay for Identification of Novel General Anesthetics; details: apoferritin/1-aminoanthracene competitive binding, fluorescence; series mostly up to 77.5 µM; also: nearly all actives have a fitted effect of over 20% in size
Summary of the method: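 Concentration-response curves derived by four-parameter Hill fitting of normalized fluorescence, where compounds displaced 1-AMA from 10 uM horse apoferritin following a brief 10 min room-temperature incubation; propofol titration acted as positive control.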
Potency is read from the fitted curve at half-maximal effect.

Ferritin light chain (Equus caballus), sequence (P02791 2-175 limits assumed): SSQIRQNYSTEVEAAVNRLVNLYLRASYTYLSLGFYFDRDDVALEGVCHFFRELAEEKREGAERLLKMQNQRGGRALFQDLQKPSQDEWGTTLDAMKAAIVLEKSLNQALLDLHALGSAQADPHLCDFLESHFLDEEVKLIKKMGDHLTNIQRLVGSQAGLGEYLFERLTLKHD

SMILES	Potency
CC1Cc2ccccc2N1C(=O)CSc1nnc(C2CC2)n1C (stereo unspecified)	inactive
O=c1c(/C=N/O)coc2ccc(Cl)cc12	inactive
Cc1c(Cl)cccc1-c1ccc(CNCCCSc2nnnn2C)o1	inactive
CCN1CCN(c2ncc3c(n2)CC(c2ccccc2O)CC3=O)CC1 (stereo unspecified)	inactive
O=C(CCC(=O)N1CC2CCCN2c2ccccc21)NCc1ccccc1Cl (stereo unspecified)	inactive
O=C(Cn1cc(SCc2cccc(Cl)c2)c2ccccc21)N1CCCCC1	inactive
COc1ccc(CNC(=O)CSCc2nc(-c3ccccc3F)oc2C)cc1	inactive
O=c1cc2nc(-c3ccccc3)nc(SCCOc3ccc(Cl)cc3)n2[nH]1	inactive
CCOc1ccc(-c2cc(C)n3nc(C(=O)Nc4ccc(C)c(C)c4)cc3n2)cc1	inactive
Cc1c(Br)cc(C(=O)N2CCCCCC2)c(C)c1C	10 µM (active)
CCOc1cc(C(=O)Nc2nnc3n2CCS3)cc(OCC)c1OCC	inactive
CCOc1ccc(C(NC(=O)c2cc(OC)c(OC)c(OC)c2)c2cc(Cl)c3cccnc3c2O)cc1 (stereo unspecified)	inactive
O=C(Nc1ccccc1N1CCCC1)c1ccc2ccccc2c1	inactive
Cc1ccc(NC(=O)CSc2nc3c([nH]c4ccccc43)c(=O)n2-c2ccccc2)c(C)c1	inactive
COc1ccc2ncc3c(-c4ccc(C)c(C)c4)nn(CC(=O)NC4CCCC4)c3c2c1	inactive
O=C(CC1C(=O)NCCN1Cc1ccc(-c2ccccc2)cc1)NCC1CCOCC1 (stereo unspecified)	inactive
CC(=O)c1cccc(NC(=O)c2nc(-c3ccccc3)n(-c3cccc(C)c3)n2)c1	inactive
COc1ccc(CCN2C(=O)N(c3cccc(OC)c3)C(=O)C2CC(=O)Nc2ccccc2)cc1 (stereo unspecified)	inactive
COc1ccc(OC)c(CCNC(=O)CCCn2c(=O)c3cccn3c3cccnc32)c1	inactive
O=C(Nc1ccccc1F)C(c1ccccc1)N1Cc2ccccc2C1=O (stereo unspecified)	inactive
Cc1ccc(CCNC(=O)c2ccc(CS(=O)(=O)Cc3cccc(C)c3)o2)cc1	inactive
CCc1cnc2c(c1SCC(=O)c1ccccc1)c(=O)n(C)c(=O)n2C	inactive
Cc1cc(=O)[nH]c(SCC(=O)N2c3ccccc3CC2C)n1 (stereo unspecified)	14.1 µM (active)
CCc1cccc(NC(=O)CSc2nccn2C)c1	inactive
COc1ccc(Br)cc1C1CC(=O)Nc2c1c(C)nn2-c1nc(C)cc(C)n1 (stereo unspecified)	inactive
CC(C)c1ccc(NC(=O)c2ccc(Cn3nc(N4CCN(c5ccccc5)CC4)ccc3=O)o2)cc1	inactive

SMILES	Potency
CCOc1ccc(OCC)c(NC(=O)CN(c2ccc(C)cc2)S(=O)(=O)c2c(C)n[nH]c2C)c1	inactive
O=C(Nc1ccc(Br)cc1)c1ccc(Br)c(S(=O)(=O)NCc2ccccc2)c1	inactive
COc1ccc(NC(=O)CCN2CCN(CCO)CC2)cc1	inactive
COc1ccc(C(=O)Nc2ccc(-n3nncc3-c3ccccc3)cc2)cc1OC	inactive
O=[N+]([O-])c1ccccc1NCc1ccc(Cl)cc1	8.91 µM (active)
CC1Cc2ccccc2N1C(=O)CSc1nc2ccccc2o1 (stereo unspecified)	inactive
O=C(Cn1nc(C(F)(F)F)c2c1CCCC2)Nc1ccc(Cl)cc1	inactive
CSc1ccc(CCNC(=O)c2ccc3c(c2)nc2n3CCOC2)cc1	inactive
O=C(c1ccc(Br)cc1)N(Cc1cccs1)c1ccc(F)cc1	inactive
CC(C)(C)OC(=O)NCCCCCC(=O)N/N=C/c1coc2ccccc2c1=O	inactive
Cn1cc(S(=O)(=O)N2CCCCCC2)cc1C(=O)N1CCN(c2ccc(F)cc2)CC1	inactive
O=C(Nc1ccc(NC(=O)c2cccs2)cc1)c1ccc2ccccc2c1	inactive
CCC(=O)N1c2ccccc2CC1C(=O)N1CCN(c2ccccc2F)CC1 (stereo unspecified)	inactive
COc1ccc(N2CCN(c3nc(-c4ccccc4F)nc4ccccc34)CC2)cc1	inactive
Cc1cccc(OCC(=O)Nc2ccccc2F)c1	inactive
CCCNC(=O)c1ccc2c(c1)ncn2-c1ccc(C)cc1C	inactive
CC(C)c1ccc(OCC(=O)N(Cc2ccc(N(C)C)cc2)C2CCS(=O)(=O)C2)cc1 (stereo unspecified)	inactive
COC(=O)c1ccc(NC(=O)CCc2c(C)nn(-c3ccc(N4CCCC4)nn3)c2C)cc1	inactive
COc1cc2c(cc1OC)C(COc1ccc(F)cc1)N(C(=O)c1ccccc1F)CC2 (stereo unspecified)	inactive
COc1ccc(OC)c(NC(=O)/C=C/c2ccc(C)o2)c1	inactive
CCCOc1ccc(C2c3c(oc4cc(C)c(C)cc4c3=O)C(=O)N2CCCN2CCOCC2)cc1 (stereo unspecified)	35.5 µM (active)
COc1ccc(-c2onc(C)c2C)cc1S(=O)(=O)NCCc1ccccc1	inactive
Cc1ccc2oc3c(c(=O)c2c1)C(c1ccc([N+](=O)[O-])cc1)N(CCCN1CCOCC1)C3=O (stereo unspecified)	inactive
COc1ccc(Cl)cc1NC(=O)CCn1c(=O)c2cccn2c2ccccc21	inactive
CC(C)S(=O)(=O)c1oc(-c2ccc(F)cc2)nc1S(=O)(=O)c1ccc(F)cc1	inactive
